Hits are enriched below; roughly 7% of the tested compounds scored in any of these assays.
BAZ2B inh: inhibitors of human BAZ2B bromodomain | AlphaScreen BAZ2B-H3K14Ac peptide displacement | Potency, µM (series often up to 114 µM), for inactives: at the highest dose activity change, negative = inhibition, hits mostly inhibitors | 4.4% of 360,000 active | AID 504333; also: potency is read from the fitted curve at half-maximal effect; % is scaled to controls: 0 for no effect and ±100 for the full control effect; nearly all actives have a fitted effect of over 60% in size
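Inhibition is scored as reduced AlphaScreen emission. The BAZ2B/b-H3(5-23)K14Ac complex (50 nM each) in PBS pH 7.4, 0.01% Tween-20 meets compound (up to 110 uM) for 30 min at RT before bead addition.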
PLK1 PBD inh: PLK1 (human) polo-box domain binding inhibition | Potency, µM, for inactives: max response, negative = inhibition, usual class: inhibitors | Plk1 PBD binding of FITC phosphopeptide, fluorescence polarization | AID 720504 | 2.8% of 360,000 active; also: potency is read from the fitted curve at half-maximal effect; series mostly up to about 57 µM; % is scaled to controls: 0 for no effect and ±100 for the full control effect; nearly all actives have a fitted effect of over 65% in size
HP1b chromo inh: HP1-beta chromodomain-methylated histone interaction inhibition. P83916. Potency, µM (top dose mostly 114 µM), without a hit: top-dose activity change, negative = inhibition, most hits filed as inhibitors. AlphaScreen HP1-beta / biotin-H3K9me3 peptide binding. 0.56% of 390,000 active; also: potency is read from the fitted curve at half-maximal effect; nearly all actives have a fitted effect of over 70% in size
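AlphaScreen: HP1-beta (50 nM) preformed 30 min with biotin-H3(1-18)K9me3 peptide (50 nM) in PBS pH 7.4, 0.01% Tween-20. Compound added for 30 min at RT, then streptavidin donor/nickel chelate acceptor beads (10 ug/mL) for 30 min.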
JMJD2A Tudor inh: blocks the human JMJD2A Tudor domain. AlphaScreen JMJD2A-Tudor / H3K4me3 peptide binding. Potency, µM (top dose mostly 114 µM), without a hit: top-dose activity change, negative = inhibition, usual class: inhibitors. 4.4% of 390,000 active. AID 504339; also: potency is read from the fitted curve at half-maximal effect; % is scaled to controls: 0 for no effect and ±100 for the full control effect; nearly all actives have a fitted effect of over 50% in size
KAT2A inh: inhibitors of human GCN5L2 histone acetyltransferase; Q92830; GCN5L2 HAT assay, ThioGlo1 CoA-SH fluorescence; Potency, µM (highest dose often 58.9 µM), for inactives: at the top dose activity change, negative = inhibition, usual class: inhibitors; 0.21% of 390,000 active; also: potency is read from the fitted curve at half-maximal effect; % is scaled to controls: 0 for no effect and ±100 for the full control effect
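Titration-based screen in which CoA formation is detected via maleimide probe ThioGlo1 (50uM) turning fluorescent on thiol reaction; substrates H3(1-25) 75uM and acetyl-CoA 70uM, GCN5L2 20nM, 20 min incubation at room temperature.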
PI5P4Ka inh: blocks human PI5P4K alpha kinase activity. max response, %. PI5P4Kalpha enzyme, ADP-Glo luminescence, 60 min; active compounds read low. 1.2% of 330,000 active; active = max response of -50% or lower; inconclusive = between -30% and -50%; inactive = -30% or higher; also: value at the top dose of about 77 µM; % is scaled to controls: 0 for no effect and ±100 for the full control effect
Target sequence (P48426 whole entry, looked up): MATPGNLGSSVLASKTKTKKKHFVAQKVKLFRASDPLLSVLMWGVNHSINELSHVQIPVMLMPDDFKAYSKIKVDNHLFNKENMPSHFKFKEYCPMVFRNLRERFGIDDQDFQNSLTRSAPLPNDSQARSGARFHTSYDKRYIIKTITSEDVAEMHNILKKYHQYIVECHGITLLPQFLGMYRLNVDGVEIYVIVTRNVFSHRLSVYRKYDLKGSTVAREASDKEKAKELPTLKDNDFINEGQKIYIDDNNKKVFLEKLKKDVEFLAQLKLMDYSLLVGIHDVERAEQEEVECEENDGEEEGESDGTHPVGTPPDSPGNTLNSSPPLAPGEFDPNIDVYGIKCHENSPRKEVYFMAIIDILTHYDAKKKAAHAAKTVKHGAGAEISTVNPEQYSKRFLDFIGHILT
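Reactions run in 0.038 M HEPES pH 7.4, 0.28 mM EGTA, 0.1% CHAPS and 5% DMSO, with PI5P4Kalpha, substrate, compound and 5 microM ATP final, one hour at room temperature. Readout is ADP-Glo luminescence.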
* hit, by the source's call; ? = inconclusive; . = no result given; [ ] = another dose, or the depositor's remark. Unless noted, calls follow the shape of the dose curve; as a rule, active = well fitted curve in the direction sought with a large enough effect; inconclusive = small, poorly fitted or top-dose-only effect, or another doubt; inactive = no such curve, though single readings can be large; an effect the other way counts as inactive or inconclusive.

SMILES | BAZ2B inh | PLK1 PBD inh | HP1b chromo inh | JMJD2A Tudor inh | KAT2A inh | PI5P4Ka inh
CC(=O)c1cc(NC(=O)c2ccc(C)cc2)c(=O)oc1C | -18.8% | 10.6µM* | -23.2% | 20µM* | -9.8% | -8.8
CCOC(=O)C1=C(C)N=c2sc(=Cc3cc(Cl)c(OCC(=O)O)c(Cl)c3)c(=O)n2C1c1cccc(OC)c1 (stereo unspecified) | . | 26.7µM* | . | . | . | -74.0*
CCOc1ccc(NC(=O)CC2C(=O)N(c3ccc(OC)cc3)C(=O)N2CCC2=CCCCC2)cc1 (stereo unspecified) | 1.7% | . | 40.4% | -0.3% | -2.9% | .
Cc1ccc(NC(=S)NC(=O)c2sc3ccccc3c2Cl)c(C(=O)O)c1 | 50.1µM* | . | . | . | -2.8% | .
Cc1cccc(CS(=O)(=O)Cc2ccc(C(=O)NCc3ccc(F)cc3)o2)c1 | 8.9% | . | 13.7% | -7.3% | 2.3% | .
COc1ccc(N2CC(O)=C(c3nc(-c4ccc(F)cc4)cs3)C2=N)cc1Cl | -2.7% | -29.2% | -5.8% | 39.8µM* | -13.1% | -15.5
N#CC(C#N)=C1C=C2C=C(N3CCCCC3)CCC2CC1 (stereo unspecified) | 44.7µM* | -4.9% | ? | ? | -3.0% | 1.2
O=C1c2cccc3cccc(c23)C(=O)N1OS(=O)(=O)c1ccc(Cl)cc1 | -1.8% | -10.5% | 4.2% | -24.5% | -5.2% | 2.0
COc1cc(OC)c(/C=N/NC(=O)c2ccc(NC(C)=O)cc2)cc1Br | -2.7% | -14.6% | 38.2% | -11.7% | -2.6% | -2.5
COc1ccc(C(C)(C)C)cc1NC(=O)CCN1C(=O)NC(C)(C)C1=O | . | -9.6% | 26.5% | -20.8% | -1.1% | 6.0
Cc1ccc(C=C2C(=O)c3ccccc3C2=O)s1 | 15.8µM* | 16.8µM* | ? | ? | -2.8% | -15.3
CCC(=O)NC(=S)NNC(=O)c1ccccc1[N+](=O)[O-] | ? | -8.4% | 38.4% | -9.3% | 25.1µM* | 3.0
Cc1ccc(-c2n[nH]c(=S)n2/N=C/c2cccn2C)cc1 | -34.6% | -18.7% | -30.4% | 22.4µM* | -0.7% | -10.3
Cc1ccc2cc(C)c(Sc3nnnn3-c3ccccc3)nc2c1 | 6.9% | -7.2% | 41.0% | -3.4% | -0.8% | 1.2
COc1ccccc1NS(=O)(=O)c1cc(NC(=O)C2CCC2)ccc1N1CCCCC1 | -25.8% | 5.97µM* | -32.4% | ? | -27.3% | -18.4
CCc1sc(C(=O)N2CCN(C(=O)c3ccccc3)CC2)cc1C | . | -16.8% | -22.5% | -10.4% | -3.8% | 0.6
CC1(C)OC(C)(C)/C(=C/Nc2ccc(O)cc2)C1=O | ? | -6.6% | -27.3% | ? | -15.9% | -70.3*
COc1cc(/C=C2\C(=N)N3N=CSC3=NC2=O)ccc1OS(=O)(=O)c1ccccc1 | 1.0% | ? | 23.2% | -24.0% | -5.3% | ?
Cn1c(N)c(C(=O)COC(=O)c2ccc(Cl)c(S(=O)(=O)N3CCCC3)c2)c(=O)n(C)c1=O | -26.1% | 0.6% | 22.8% | -2.4% | -18.3% | 2.8
CC1=NN(c2ccc(C(F)(F)F)cn2)C(=O)C1 | 8.91µM* | -18.5% | 40.1% | 79.4µM* | -2.3% | 0.3
CCc1nn2c(=O)cc(COC(=O)COc3ccc(OC)cc3)nc2s1 | -6.9% | . | ? | -17.0% | -4.5% | .
O=C(O)C1Nc2c(Cl)cc(Cl)cc2C2C=CCC12 (stereo unspecified) | 25.1µM* | 7.52µM* | 28.2µM* | 22.4µM* | 3.55µM* | -99.5*
O=C(O)c1cc(S(=O)(=O)Nc2ccc3oc(=O)sc3c2)ccc1O | ? | 6.7µM* | 23.9% | ? | -9.4% | -59.7*
COc1ccc(N=C2SC(C(N)=O)CC(=O)N2Cc2ccc3c(c2)OCO3)cc1 (stereo unspecified) | 79.4µM* | -15.0% | 9.4% | 79.4µM* | 1.8% | 1.7
COc1cc2c(cc1OC)CN(Cc1ccc(F)cc1)CC2 | 50.1µM* | 336.3% | -16.9%[57 µM] | 3.16µM* | 0.8% | 8.4
COc1ccc(-n2nc(C(=O)N3CCN(c4cccc(C)c4C)CC3)c3c4ccccc4n(C)c3c2=O)cc1Cl | . | . | 21.5% | -14.7% | 1.8% | .

Assay outcomes as filed in PubChem.
